A selection: hits, their analogues and other compounds. The true share with any hit is near 6.7%.
Pf Dd2 inh: P. falciparum Dd2 growth inhibition; 94,000 compounds, 2.3% hits; AID 1159554; SYBR Green, 72 h; active compounds read low; activity change, % at 10 µM; in the data active = activity change below about -80%; inconclusive = no clear call, values can overlap the other calls
C diff HTS: blocks growth of Clostridium difficile | Clostridium difficile clinical isolate growth, OD600, 24 h; active compounds read low | growth activity, negative = inhibition, % at 16 µg/mL (by protocol) | 86,000 compounds, 0.25% hits | AID 1259249;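 active = mean growth activity at or below -80% and every replicate also at or below -80%; inconclusive = mean at or below -80% but some replicate above -80%; inactive = mean growth activity above -80%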;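 also: 0% = DMSO wells and -100% = levofloxacin 16 µg/mL wells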
T cruzi growth-1: T. cruzi proliferation inhibition; 77,000 compounds, 5.9% hits; inhibition, % at 8.34 µM; T. cruzi beta-gal in NIH3T3, GalScreen luminescence, 90 h;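 active = mean inhibition above about 93%, with at least 55% of replicates each passing it, limit read from the data, passing the limit was not always enough; inconclusive = only one of those two conditions holds; inactive = neither condition holds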
T cruzi growth-2: inhibitors of T. cruzi proliferation; 5,600 compounds, 72% hits; AID 651739; T. cruzi beta-gal in NIH3T3, GalScreen luminescence, 90 h; inhibition, % at 8.35 µM; shares compounds with T cruzi growth-1;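 active = mean replicate inhibition above about 95% and at least 55% of replicates individually reaching it, limit read from the data; inconclusive = only one of the two criteria is met; inactive = neither criterion is met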
T cruzi growth-3: blocks T. cruzi growth in NIH3T3 host cells; shares compounds with T cruzi growth-1; T. cruzi beta-gal in NIH3T3, GalScreen luminescence, 90 h; inhibition, % at 2.09 µM; 5,600 compounds, 21% hits; AID 651740;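 active = mean inhibition above about 95%, with at least 55% of replicates also reaching it, limit read from the data; inconclusive = meets just one of the two conditions; inactive = meets neither condition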;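 also: plate controls were neutral control median for no effect and positive control median for full effect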
NIH3T3 tox: NIH/3T3 (mouse) viability loss; shares compounds with T cruzi growth-1; AID 651742; NIH/3T3 viability, CellTiter-Glo ATP luminescence, 90 h; cytotoxicity (signal decrease), % at 8.35 µM; 5,600 compounds, 14% hits;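 active = mean signal decrease across replicates above about 35% based on untreated-well scatter, with enough replicates individually passing, limit read from the data; inconclusive = no rule stated though some were filed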;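 also: 0% = median of neutral control wells and 100% = median of positive control wells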
3T3 cytotox 2: NIH/3T3 (mouse) viability loss. shares compounds with T cruzi growth-1. NIH/3T3 viability, CellTiter-Glo ATP luminescence, 90 h. inhibition, % at 24.9 µM. 5,600 compounds, 56% hits. AID 651744;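 active = mean loss of cell viability signal at or above a set limit, and enough replicates individually reaching it; inconclusive = meets only the mean limit or only the replicate share; inactive = meets neither condition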;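 also: 0% = median of neutral control wells and 100% = median of positive control wells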
Numbers without * were called inactive; ? = inconclusive; . = not tested or not shown; ! = not confirmed by another sample.

SMILES	Pf Dd2 inh	C diff HTS	T cruzi growth-1	T cruzi growth-2	T cruzi growth-3	NIH3T3 tox	3T3 cytotox 2
O=C(C[C@H]1C=C[C@@H](NC(=O)c2ccc3c(c2)OCO3)[C@@H](CO)O1)NCc1ccc(Oc2ccccc2)cc1	43	-9	.	.	.	.	.
COc1ccccc1NC(=O)N1CCCCN2[C@H](CO)[C@@H](c3ccc(C#CC4CC4)cc3)[C@@H]2C1	-45	13	.	.	.	.	.
O=C(Nc1ccc(Cl)cc1)N1C[C@H]2[C@@H](c3ccccc31)[C@@H](CO)N2CC1CCCCC1	-1	5	109*	106*	91	7	104*
C[C@H](CO)N1C[C@H](C)[C@H](CN(C)CC2CCCCC2)OCCCC[C@H](C)Oc2ccc(NC(=O)Nc3ccc(C(F)(F)F)cc3)cc2C1=O	-78	-82*	95*	91	106*	120*	105*
C[C@H](CO)N1C[C@H](C)[C@H](CN(C)S(=O)(=O)c2ccc(F)cc2)Oc2ccc(N(C)C)cc2C1=O	8	-1	.	.	.	.	.
Cc1ccc(S(=O)(=O)Nc2ccc3c(c2)C(=O)N([C@@H](C)CO)C[C@@H](C)[C@@H](CN(C)C(=O)Cc2ccccc2)OCCCC[C@H](C)O3)cc1	-74	.	78	.	.	.	.
C[C@@H]1CCCCO[C@H](CN(C)C(=O)NC2CCCCC2)[C@H](C)CN([C@H](C)CO)C(=O)c2cc(NC(=O)C3CCCCC3)ccc2O1	-72	8	87	.	.	.	.
C[C@H]1CN([C@@H](C)CO)S(=O)(=O)c2ccc(-c3ccncc3)cc2O[C@@H]1CN(C)Cc1ccc(Oc2ccccc2)cc1	-79	35	?	92	107*	86*	103*
C[C@@H]1CCCCO[C@H](CN(C)S(=O)(=O)c2ccccc2)[C@H](C)CN([C@H](C)CO)C(=O)c2cc(NS(=O)(=O)c3ccc(Cl)cc3)ccc2O1	-36	-7	117*	100*	102*	17	4
COc1ccc2c3c(n(C)c2c1)[C@@H](CO)N(C(=O)C1CCC1)CC31CCN(C(=O)CN(C)C)CC1	-65	0	.	.	.	.	.
Cc1noc(C)c1S(=O)(=O)Nc1ccc2c(c1)CC(=O)N([C@H](C)CO)C[C@H](C)[C@@H](CN(C)Cc1ccc(Cl)c(Cl)c1)O2	-13	34	100*	106*	71	-3	104*
Cc1noc(C)c1S(=O)(=O)N(C)C[C@@H]1Oc2ccc(NS(=O)(=O)c3ccccc3)cc2CC(=O)N([C@H](C)CO)C[C@@H]1C	15	-11	27	.	.	.	.
COc1ccc(-c2ccc3c(c2)O[C@@H](CN(C)C(C)=O)[C@H](C)CN([C@@H](C)CO)S3(=O)=O)cc1	4	-13	48	.	.	.	.
C[C@@H]1CN([C@@H](C)CO)S(=O)(=O)c2ccc(-c3ccncc3)cc2O[C@H]1CN(C)Cc1ccccn1	-43	-4	114*	105*	103*	33	36*
CC(C)CC#Cc1ccc2c(c1)O[C@@H](CN(C)Cc1cncnc1)[C@H](C)CN([C@H](C)CO)S2(=O)=O	-34	-11	52	.	.	.	.
COc1ccccc1NC(=O)N1CC[C@@H]2[C@H]1c1cc(-c3ccc(F)cc3)ccc1N(C)[C@@H]2CO	-13	0	112*	98*	107*	14	34*
C[C@@H]1CN([C@@H](C)CO)C(=O)c2cc(C#CCc3ccccc3)cnc2O[C@@H]1CN(C)CC1CC1	-74	12	.	.	.	.	.
C[C@H](CO)N1C[C@H](C)[C@H](CN(C)S(=O)(=O)c2ccc(F)cc2)OCCCC[C@H](C)Oc2ccc(NS(=O)(=O)c3ccc(F)cc3)cc2C1=O	-45	-10	119*	103*	91	8	-15
COc1cccc(CN2C[C@@H]3N[C@H](C2)C3c2ccc(-c3ccc(C#N)cc3)cc2)c1 (stereo partly specified)	?	68	.	.	.	.	.
O=C(C[C@@H]1CC[C@@H]2[C@H](COC[C@@H](O)CN2C(=O)Nc2ccc(Cl)c(Cl)c2)O1)NCc1ccncc1	-8	-96*!	127*	74	-8	4	?
CO[C@H]1CN(C)C(=O)c2ccc(NC(=O)CC(F)(F)F)cc2OC[C@@H](C)N(CC2CC2)C[C@@H]1C	19	.	.	.	.	.	.
O=S(=O)(Cc1ccccc1)N1CCCCN2[C@H](C1)[C@@H](c1ccc(-c3ccc(F)cc3)cc1)[C@@H]2CO	1	25	86	.	.	.	.
Cc1ccc(S(=O)(=O)N(C)C[C@H]2Oc3ccc(NC(=O)Cc4ccccc4)cc3C(=O)N([C@H](C)CO)C[C@@H]2C)cc1	-78	-2	42	.	.	.	.
C[C@@H]1CN([C@@H](C)CO)C(=O)c2cc(NC(=O)CCC(F)(F)F)ccc2O[C@@H]1CN(C)Cc1ccc(C(=O)Nc2ccccc2N)cc1	-70	.	-26	.	.	.	.
C[C@@H]1CN([C@H](C)CO)C(=O)c2cc(NS(=O)(=O)c3cccs3)ccc2O[C@H]1CN(C)Cc1ccc(C(F)(F)F)cc1	30	3	15	.	.	.	.
SMILES	Pf Dd2 inh	C diff HTS	T cruzi growth-1	T cruzi growth-2	T cruzi growth-3	NIH3T3 tox	3T3 cytotox 2
CC(C)CC#Cc1ccc2c(c1)O[C@H](CN(C)C(=O)Cc1ccncc1)[C@H](C)CN([C@@H](C)CO)S2(=O)=O	-35	4	101*	101*	53	-2	5
N#C[C@H]1[C@@H](c2ccc(/C=C/c3ccccc3)cc2)[C@@H](CO)N1C(=O)C1CCOCC1	27	12	43	.	.	.	.
COc1cccc(NC(=O)N2[C@H](CO)[C@@H](c3ccccc3)[C@H]2CNC(C)C)c1	-74	-5	104*	73	45	-2	-3
CCCNC(=O)Nc1ccc2c(c1)OC[C@@H](C)N(CCC(F)(F)F)C[C@@H](C)[C@@H](OC)CN(C)C2=O	-4	.	-185	.	.	.	.
O=C(C[C@@H]1CC[C@@H]2[C@H](COC[C@H](O)CN2Cc2nccs2)O1)N1CCC(Cc2ccccc2)CC1	.	19	54	.	.	.	.
C[C@H](CO)N1C[C@H](C)[C@H](CN(C)Cc2ccc3c(c2)OCO3)OCCCC[C@H](C)Oc2ccc(NC(=O)Nc3ccc(C(F)(F)F)cc3)cc2C1=O	-71	-57	?	104*	113*	124*	104*
COc1ccc2c3c(n(C)c2c1)[C@H](CO)N(CC1CCCC1)CC31CCN(Cc2nccs2)CC1	-71	5	.	.	.	.	.
C[C@H]1CCCCO[C@@H](CN(C)C(=O)NC2CCCCC2)[C@@H](C)CN([C@@H](C)CO)C(=O)c2cc(NC(=O)Nc3ccc(C(F)(F)F)cc3)ccc2O1	-66	3	93	.	.	.	.
CCNC(=O)Nc1ccc2c(c1)C(=O)N(C)[C@H]1CC[C@H](CC(=O)Nc3ccccc3)O[C@@H]1CO2	-3	-3	14	.	.	.	.
C[C@H](O)C#Cc1ccc([C@@H]2[C@@H](CO)N3CCCCN(C(=O)c4cccc(F)c4)C[C@@H]23)cc1	-2	9	46	.	.	.	.

Bioassay records (PubChem BioAssay)
